Test results as given in PubChem BioAssay (EPA / NIEHS).
Inconclusive results are not listed. The source made the active and inactive calls. Rule for the calls, unless noted: active = hit-call score of the fitted dose curve at least 0.9, where 1 is the maximum; inactive = score below 0.9.

Legend:
[1] = ATG_TAL_CIS: Attagene CIS-FACTORIAL HepG2 Assay for human TAL Basal Promoter (AID 2282966); details: HepG2 Attagene cis-factorial TAL promoter reporter; actives raise or lower the signal;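 note: background control endpoint measuring basal TAL promoter reporter mRNA not a specific factor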
Outline: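 Readout: reporter mRNA, fluorescence by CE. System: HepG2, transient multi-reporter transfection, endogenous TF activity. Exposure: 24 h. Analysis: bidirectional, DMSO-normalized; background control.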

[2] = ATG_TGFb_CIS: Attagene CIS-FACTORIAL HepG2 Assay for human Transforming Growth Factor (TGF) (AID 2282967); details: HepG2 Attagene CIS TGFb reporter, mRNA transcription; actives raise or lower the signal
Outline: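 After a 24-hour incubation with compound, transfected HepG2 cells were lysed for RNA; reporter cDNA was amplified, fluorescently end-labeled and separated by CE. DMSO served as baseline for bidirectional fits.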

[3] = ATG_VDRE_CIS: Attagene CIS-FACTORIAL HepG2 Assay for human Vitamin D Receptor Element (VDRE) (AID 2282968); details: HepG2 VDRE cis-reporter transcription, actives raise or lower the signal
Outline: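 Transiently transfected HepG2 cells carrying cis-regulated reporter transcription units were exposed for 24 h. Reporter mRNA was measured by RT-PCR with fluorescent labelling and capillary electrophoresis, and fitted in both directions against DMSO.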

[4] = molecular target: Nuclear receptor subfamily 1 group I member 3 (Homo sapiens) (UniProt Q14994); test: ATG_CAR_TRANS: Attagene TRANS-FACTORIAL HepG2 Assay for human Constitutive Androstane Receptor (CAR) (AID 2282969; active = hit-call score of the fitted dose curve at least 0.9, where 1 is the maximum;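 note: activators raise reporter mRNA above DMSO so AC50 marks induction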); details: HepG2 Attagene TRANS-FACTORIAL CAR reporter
Outline: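 HepG2 cells transiently transfected with GAL4-UAS reporter units; TRANS format reads activity of exogenous chimeric NR-Gal4 protein. After 24 h dosing, reporter mRNA quantified by RT-PCR, 6-FAM labelling and capillary electrophoresis; gain of signal fitted against DMSO.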

[5] = molecular target: Estrogen receptor (Homo sapiens) (UniProt P03372); test: ATG_ERa_TRANS: Attagene TRANS-FACTORIAL HepG2 Assay for human Estrogen Receptor alpha (ERa) (AID 2282970; active = hit-call score of the fitted dose curve at least 0.9, where 1 is the maximum); details: HepG2 Attagene TRANS ERa GAL4 reporter, mRNA
Outline: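 Transactivation via ERa-Gal4 chimera in HepG2; 24 hour incubation; reporter mRNA detected by fluorescence RT-PCR and capillary electrophoresis.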

[6] = molecular target: X-box-binding protein 1 (Homo sapiens) (UniProt P17861); test: ATG_Xbp1_CIS: Attagene CIS-FACTORIAL HepG2 Assay for human X-box Binding Protein 1 (XBP1) (AID 2282972); details: HepG2 XBP1 cis-element reporter, Attagene multiplex; actives raise or lower the signal
Outline: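 HepG2 cells transiently transfected with cis-regulated multiple reporter transcription units; endogenous transcription factor activity measured 24 hours after chemical dosing. Reporter mRNA quantified by RT-PCR, 6-FAM primer extension, HpaI digestion and capillary electrophoresis; bidirectional fitting versus DMSO.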

[7] = ATG_GAL4_TRANS: Attagene TRANS-FACTORIAL HepG2 Assay for GAL4 (Internal Marker) (AID 2282976; active = hit-call score of the fitted dose curve at least 0.9, where 1 is the maximum); details: HepG2 Attagene TRANS GAL4 internal marker reporter
Outline: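 Fluorescence from capillary electrophoresis of labelled RT-PCR products quantifies reporter mRNA induction after 24 h dosing of HepG2 cells carrying transfected GAL4-UAS reporter transcription units. Vehicle DMSO serves as baseline.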

[8] = molecular target: Estrogen-related receptor gamma (Homo sapiens) (UniProt P62508); test: ATG_ERRg_TRANS: Attagene TRANS-FACTORIAL HepG2 Assay for human Estrogen-Related Receptor gamma (ERRg) (AID 2282977; active = hit-call score of the fitted dose curve at least 0.9, where 1 is the maximum;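 note: hits increase reporter signal over DMSO so potencies reflect activators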); details: HepG2 Attagene TRANS reporter, ERRg transactivation
Outline: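 Transfect HepG2 with multiple GAL4-UAS reporter transcription units; dose chemicals 24 h; isolate RNA, reverse-transcribe with oligo(dT), PCR-amplify, label with 6-FAM, digest with HpaI; size fragments by capillary electrophoresis. DMSO serves as negative control.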

[9] = ATG_M_19_TRANS: Attagene TRANS-FACTORIAL HepG2 Assay for M19 Transcription Factor (Internal Marker) (AID 2282974; active = hit-call score of the fitted dose curve at least 0.9, where 1 is the maximum); details: HepG2 Attagene TRANS-FACTORIAL M19 internal marker reporter
Outline: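 Cells: human HepG2, transiently transfected with multiplexed reporter transcription units. Exposure: 24 h. Detection: RT-PCR of reporter mRNA with capillary electrophoresis. Analysis: gain-of-signal vs DMSO.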

[10] = molecular target: Steroid hormone receptor ERR1 (Homo sapiens) (UniProt P11474); test: ATG_ERRa_TRANS: Attagene TRANS-FACTORIAL HepG2 Assay for human Estrogen-Related Receptor alpha (ERRa) (AID 2282971; active = hit-call score of the fitted dose curve at least 0.9, where 1 is the maximum); details: HepG2 Attagene TRANS reporter, ERRa transactivation
Outline: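 HepG2 cells were transiently transfected with multiple GAL4-UAS reporter units, then dosed with compound for 24 h. Total RNA was reverse-transcribed, reporter cDNA PCR-amplified and fluorescently labelled, and fragments resolved by capillary electrophoresis; induction was compared with DMSO.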

Measured: AC50

X-box-binding protein 1 (Homo sapiens), sequence (P17861 whole entry, looked up): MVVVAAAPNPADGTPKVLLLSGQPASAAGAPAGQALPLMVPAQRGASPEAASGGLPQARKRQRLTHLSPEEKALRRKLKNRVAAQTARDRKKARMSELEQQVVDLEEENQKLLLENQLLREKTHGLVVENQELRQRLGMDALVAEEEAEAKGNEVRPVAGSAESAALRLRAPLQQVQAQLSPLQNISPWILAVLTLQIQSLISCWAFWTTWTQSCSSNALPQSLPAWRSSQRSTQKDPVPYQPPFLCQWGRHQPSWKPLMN
Estrogen-related receptor gamma (Homo sapiens), sequence (P62508 whole entry, looked up, the tested form may be a part): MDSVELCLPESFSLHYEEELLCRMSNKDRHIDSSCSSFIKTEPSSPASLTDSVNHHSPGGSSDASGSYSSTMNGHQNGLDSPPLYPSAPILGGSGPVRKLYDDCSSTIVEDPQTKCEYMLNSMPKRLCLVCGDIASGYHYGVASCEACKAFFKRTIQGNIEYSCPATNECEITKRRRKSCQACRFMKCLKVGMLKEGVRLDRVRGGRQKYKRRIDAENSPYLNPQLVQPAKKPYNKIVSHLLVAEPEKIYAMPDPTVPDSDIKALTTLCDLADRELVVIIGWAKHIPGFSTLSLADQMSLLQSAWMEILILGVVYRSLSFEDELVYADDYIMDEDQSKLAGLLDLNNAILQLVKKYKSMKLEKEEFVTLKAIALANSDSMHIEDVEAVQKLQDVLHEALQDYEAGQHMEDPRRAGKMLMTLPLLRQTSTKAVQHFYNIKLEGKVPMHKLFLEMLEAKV
Nuclear receptor subfamily 1 group I member 3 (Homo sapiens), sequence (Q14994 whole entry, looked up, the tested form may be a part): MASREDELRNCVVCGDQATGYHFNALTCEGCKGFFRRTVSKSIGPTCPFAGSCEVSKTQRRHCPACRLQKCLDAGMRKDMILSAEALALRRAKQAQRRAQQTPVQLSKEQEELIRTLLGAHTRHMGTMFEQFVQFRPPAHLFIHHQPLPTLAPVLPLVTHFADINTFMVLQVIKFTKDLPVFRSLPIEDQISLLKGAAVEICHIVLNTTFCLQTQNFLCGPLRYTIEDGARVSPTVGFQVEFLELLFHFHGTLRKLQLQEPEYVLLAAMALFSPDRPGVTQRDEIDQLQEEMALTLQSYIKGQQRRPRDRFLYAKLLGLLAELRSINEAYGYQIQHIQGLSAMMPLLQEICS
Steroid hormone receptor ERR1 (Homo sapiens), sequence (P11474 whole entry, looked up, the tested form may be a part): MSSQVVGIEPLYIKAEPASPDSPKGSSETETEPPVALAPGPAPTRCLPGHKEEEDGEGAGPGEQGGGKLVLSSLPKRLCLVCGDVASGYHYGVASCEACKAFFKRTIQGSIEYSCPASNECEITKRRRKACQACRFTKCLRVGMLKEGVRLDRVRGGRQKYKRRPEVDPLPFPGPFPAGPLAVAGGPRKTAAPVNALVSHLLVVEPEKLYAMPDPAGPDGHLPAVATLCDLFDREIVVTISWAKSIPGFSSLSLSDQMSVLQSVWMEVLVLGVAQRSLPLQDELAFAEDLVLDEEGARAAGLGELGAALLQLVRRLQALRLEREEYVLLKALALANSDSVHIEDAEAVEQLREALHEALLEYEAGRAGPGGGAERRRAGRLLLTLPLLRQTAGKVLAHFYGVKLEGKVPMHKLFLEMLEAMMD
Estrogen receptor (Homo sapiens), sequence (P03372 whole entry, looked up, the tested form may be a part): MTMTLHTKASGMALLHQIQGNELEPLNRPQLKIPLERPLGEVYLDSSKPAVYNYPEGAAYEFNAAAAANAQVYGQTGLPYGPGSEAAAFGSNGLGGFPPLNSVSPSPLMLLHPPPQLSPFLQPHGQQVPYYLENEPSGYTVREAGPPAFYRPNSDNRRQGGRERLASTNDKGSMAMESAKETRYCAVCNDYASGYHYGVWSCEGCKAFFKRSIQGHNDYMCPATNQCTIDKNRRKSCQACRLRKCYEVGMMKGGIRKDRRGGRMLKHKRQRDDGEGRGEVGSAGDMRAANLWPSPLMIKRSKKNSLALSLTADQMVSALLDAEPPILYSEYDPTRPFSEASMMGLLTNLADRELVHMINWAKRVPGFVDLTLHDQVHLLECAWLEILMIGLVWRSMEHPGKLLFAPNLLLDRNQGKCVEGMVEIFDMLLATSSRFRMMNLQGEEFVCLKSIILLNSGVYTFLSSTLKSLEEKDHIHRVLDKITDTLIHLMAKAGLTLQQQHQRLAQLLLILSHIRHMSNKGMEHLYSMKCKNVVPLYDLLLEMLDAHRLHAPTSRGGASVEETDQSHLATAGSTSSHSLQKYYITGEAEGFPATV

C1=Cc2ccccc2C1
active: [5] 65.8 µM
not listed: [9] | [10]
inactive: all other assays above

COc1ccc(C(Cl)=C(c2ccc(OC)cc2)c2ccc(OC)cc2)cc1
active: [3] 4.46 µM
inactive: [1] | [2] | [4] | [6]

CCCCCCCCCCCCCOP(=O)(O)O
inactive: [1] | [2] | [3] | [4] | [5] | [9]

O=c1c2ccccc2oc2ccccc12
active: [5] 27.8 µM
not listed: [8] | [9] | [10]
inactive: all other assays above

CCOC(=O)c1ccc(N(C)C)cc1
inactive: [1] | [2] | [4] | [6]
active: [3] 65.8 µM

CCOC(=O)CC
inactive: [1] | [2] | [3] | [4] | [6]

CCCCC/C=C\CCC=O
inactive: [1] | [2] | [3] | [4] | [6] | [9]

CCCCC(CC)COC(=O)c1ccccc1O (centres undefined)
active: [5] 50 µM
not listed: [7] | [9] | [10]
inactive: all other assays above

CC(=O)OCc1ccco1
inactive: [1] | [2] | [3] | [4] | [7] | [8]

CC(=O)NS(=O)(=O)c1ccc(N)cc1
inactive: [1] | [2] | [3] | [4] | [6] | [7]

CCO[Si](CCCN=C=O)(OCC)OCC
not listed: [5] | [8] | [10]
inactive: all other assays above

O=C(OCC1CCC2OC2C1)C1CCC2OC2C1 (centres undefined)
inactive: [1] | [2] | [3] | [4] | [6]

O=c1[nH]nc(-c2ccc([N+](=O)[O-])o2)o1
not listed: [5] | [7] | [10]
inactive: all other assays above

O=C1c2cccc(O)c2C(=O)c2c(O)cc(CO)cc21
active: [5] 5.81 µM
not listed: [7] | [9] | [10]
inactive: all other assays above

NC(=O)N=NC(N)=O
inactive: [1] | [2] | [3] | [4] | [6] | [7]

Cc1cccc(N(C)C(=S)Oc2ccc3ccccc3c2)c1
inactive: [1] | [4] | [6] | [7]
active: [2] 9.03 µM | [3] 1.11 µM

CC=CC(=O)N(CC)c1ccccc1C
active: [3] 15.5 µM
not listed: [5] | [7] | [8]
inactive: all other assays above

CNC(=S)N(C)C
inactive: [1] | [2] | [3] | [4] | [5] | [7]

O=c1c2ccccc2nnn1CCl
inactive: [1] | [2] | [3] | [4] | [5] | [7]

C=CCOc1c(Br)cc(Br)cc1Br
inactive: [1] | [2] | [4] | [6] | [8]
active: [3] 23.7 µM | [5] 15.7 µM

C=C1C2CCC(C2)C1(C)C (centres undefined)
not listed: [6] | [7] | [10]
inactive: all other assays above

CO[Si](OC)(OC)c1ccccc1
not listed: [4] | [7] | [8]
inactive: all other assays above

CC1(C)O[C@@H]2C[C@H]3[C@@H]4C[C@H](F)C5=CC(=O)CC[C@]5(C)[C@H]4[C@@H](O)C[C@]3(C)[C@]2(C(=O)CO)O1
inactive: [1] | [2] | [3] | [5] | [6]

CC[C@H]1OC(=O)[C@H](C)[C@@H](O[C@H]2C[C@@](C)(OC)[C@@H](O)[C@H](C)O2)[C@H](C)[C@@H](O[C@@H]2O[C@H](C)C[C@H](N(C)C)[C@H]2O)[C@](C)(O)C[C@@H](C)C(=NOCOCCOC)[C@H](C)[C@@H](O)[C@]1(C)O
not listed: [4] | [8] | [10]
inactive: all other assays above

Cc1cc(=O)n(-c2ccccc2)n1C
inactive: [1] | [2] | [3] | [5] | [6] | [9]

O=C(O)c1ccccc1Nc1cccc(C(F)(F)F)c1
active: [3] 44.5 µM | [6] 76.5 µM
inactive: [1] | [2] | [5]

CC(=O)OC(C)C
inactive: [1] | [2] | [3] | [5] | [6]

CC(C)c1ccc2cc(C(C)C)ccc2c1
active: [5] 13.7 µM
inactive: [1] | [2] | [3] | [6]

O=S(=O)(O)c1cc(S(=O)(=O)O)c2ccc3c(S(=O)(=O)O)cc(S(=O)(=O)O)c4ccc1c2c43
not listed: [4] | [7] | [8]
inactive: all other assays above

COc1c2ccoc2cc2oc(=O)ccc12
inactive: [1] | [2] | [3] | [5] | [6]
